A number with no mark means an inactive call. Calls of active or inactive are those of the source. Cut-off read from the data, not from the text of the source: active = inhibition above about 42%; inactive = the rest.
Target: Nuclear receptor subfamily 5 group A member 2 (Homo sapiens) (UniProt O00482)
Assay: LRH-1 (NR5A2) inverse agonists, retest, confirmation, cell-based, luminescence (AID 651613);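 note: HEK293T cells co-transfected with LRH-1 and StAR promoter luciferase reporter; 0% = vehicle wells and 100% = parental cells lacking receptor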
Details: cell-based LRH-1 luciferase reporter, inverse agonism; at 3.6 µM; hits give high values

Nuclear receptor subfamily 5 group A member 2 (Homo sapiens), sequence (O00482 whole entry, looked up): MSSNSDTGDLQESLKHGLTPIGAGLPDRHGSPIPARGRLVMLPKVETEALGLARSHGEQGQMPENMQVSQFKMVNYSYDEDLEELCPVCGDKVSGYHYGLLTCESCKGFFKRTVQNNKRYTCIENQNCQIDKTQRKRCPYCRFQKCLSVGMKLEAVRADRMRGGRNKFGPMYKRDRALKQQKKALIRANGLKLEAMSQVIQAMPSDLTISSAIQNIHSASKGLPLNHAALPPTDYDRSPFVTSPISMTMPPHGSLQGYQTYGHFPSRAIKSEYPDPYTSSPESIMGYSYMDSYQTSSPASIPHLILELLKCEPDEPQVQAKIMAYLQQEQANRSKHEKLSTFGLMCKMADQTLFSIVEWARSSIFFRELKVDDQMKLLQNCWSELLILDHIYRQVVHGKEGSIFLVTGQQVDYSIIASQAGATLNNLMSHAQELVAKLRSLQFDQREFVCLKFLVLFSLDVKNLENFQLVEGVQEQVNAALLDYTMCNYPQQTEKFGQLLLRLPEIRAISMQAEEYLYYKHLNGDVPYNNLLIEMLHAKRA

| SMILES | inhibition |
| --- | --- |
| CCOC(=O)c1c2c(n(Cc3ccccc3)c1C)C(=O)C(=O)c1ccccc1-2 | 60.6% (active) |
| O=C(Nc1ccccn1)c1ccc([N+](=O)[O-])o1 | 58.2% (active) |
| O=C(Nc1ccc(F)cc1)C(c1cc2ccccc2o1)N1CCN(c2cccc(C(F)(F)F)n2)CC1 (stereo unspecified) | 24.9% |
| CC1(C)CC(=O)C=C(c2ccc3ncccc3c2)C1 | 52.2% (active) |
| NC(=S)N/N=C/c1ccc(-n2nncc2-c2ccc(Cl)cc2)cc1 | 51.6% (active) |
| O=C(Cn1cnc2c(nnn2-c2ccccc2)c1=O)NCCc1ccccc1 | 50.9% (active) |
| COc1ccc(C2=CC(=O)CC(C)(C)C2)cc1OC | 59.1% (active) |
| Cc1cc(C(=O)NC2CCCc3c2cnn3-c2cccc(C)c2C)n(C)n1 (stereo unspecified) | 68.2% (active) |
| O=C(c1ccccc1)c1cc(-c2ccccn2)c(N2CCOCC2)s1 | 68.3% (active) |
| Cn1c2c(c(=O)n(C)c1=O)C(C(F)(F)F)(C(F)(F)F)N=C(CCC1CCCCC1)N2 | 41.9% (active) |
| CCOc1ccc(NC(=O)COC(=O)c2ccc3c(c2)OCCO3)cc1 | 57.6% (active) |
| COc1cc(NC(=O)Cn2ccsc2=N)c(C)cc1[N+](=O)[O-] | 49.5% (active) |
| COc1cccc(COC(=O)C2CC(=O)N(Cc3ccco3)C2)c1OC (stereo unspecified) | 30.3% |
| CCOc1ccc(Cc2nnc(SCC(=O)Nc3ccc(C(C)=O)cc3)[nH]c2=O)cc1 | 52% (active) |
| O=C(N/N=C/c1cc2c3c(c1O)CCCN3CCC2)c1ccccc1O | 103% (active) |
| CCCN1Cc2cccc(C(=O)NC(C)c3cccs3)c2C1=O (stereo unspecified) | 38.5% |

Reference: PubChem BioAssay
